Records with an inconclusive call do not appear. Active and inactive are the calls of the source. Unless noted, calls come from the whole dose curve; as a rule, active = well fitted curve in the direction sought with a large enough effect; inconclusive = small, poorly fitted or top-dose-only effect, or another doubt; inactive = no such curve, though single readings can be large; an effect the other way counts as inactive or inconclusive.
What was measured:
[1] = AP1 Signaling Pathway (AID 357; active = well fitted curve in either direction with a large enough effect, not every such curve was filed as active;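 note: ME-180 reporter cells stimulated with EGF at its EC50 level; % is set by controls: 0 for no effect and ±100 for the full control effect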); details: ME-180 AP-1-bla reporter, EGF-induced, beta-lactamase ratio, 5 h; at 7.69 µM (top of the series) unless noted
Summary of the method: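 Cells are seeded overnight, exposed to compound titrations and an EC50 level of EGF for 5 hours at 37 °C, then loaded with CCF4 dye for 2.5 hours. Beta-lactamase activity under the AP-1 element is read as a blue/green ratio.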

[2] = molecular target: Cytochrome P450 1A2 (Homo sapiens) (UniProt P05177); assay: p450-cyp1a2 (AID 410; calls by dose curve;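 note: -100% = full effect of reference inhibitor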)
Summary of the method: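 O-Demethylation of luciferin 6' methyl ether by human CYP1A2 is monitored as luciferase luminescence. Substrate sits at Km (100uM); enzyme is 20nM. Values are scaled to 57 uM furafylline as maximal inhibition.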

[3] = NFAT Signaling Pathway (AID 444; active = well fitted curve in either direction with a large enough effect, not every such curve was filed as active;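 note: carbachol stimulus at about its EC50 of 1 µM final; % is set by controls: 0 for no effect and ±100 for the full control effect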); details: Jurkat NFAT-bla M1, carbachol, beta-lactamase ratio, 5 h; at 7.69 µM (top of the series) unless noted
Summary of the method: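 Read-out: CCF4 FRET ratio (460 nm/530 nm) after 1 h RT dye loading, used for %activity and AC50 from titration series. Cells: Jurkat NFAT-β-lactamase/M1 line, treated with compound plus 1 uM carbachol for 5 h, 37 °C.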

[4] = Stat Signaling Pathway (AID 446; active = well fitted curve in either direction with a large enough effect, not every such curve was filed as active;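 note: ME-180 cervical cancer cells given 40 pM IL-6 alongside compound; SIE-controlled beta-lactamase reporter measured as 460/530 nm FRET emission ratio; % is set by controls: 0 for no effect and ±100 for the full control effect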); details: ME-180 (cervical carcinoma) SIE beta-lactamase reporter, IL-6 stimulated, 5 h; at 7.69 µM (top of the series) unless noted
Summary of the method: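 Emission at 460 and 530 nm (excitation 405 nm) reports SIE-controlled beta-lactamase in ME-180 cells. Cells received compound with 40 pM IL-6 for 5 hrs at 37 C; data scaled between 300 pM IL-6 and 125 nM JAK-inhibitor controls.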

[5] = molecular target: Glucocorticoid receptor (Homo sapiens) (UniProt P04150); assay: GR-GFP Redistribution (AID 450;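 active = compounds whose dose series gives a full or clear partial fitted curve of increased nuclear translocation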; note: potency is the fitted concentration of half-maximal effect); details: U2OS GR-GFP nuclear translocation, laser cytometry, 2 h
[6] = molecular target: Glucocorticoid receptor (Homo sapiens) (UniProt P04150); assay: GR-EFC Redistribution (AID 451; calls by dose curve; note: potency is the fitted concentration of half-maximal effect); details: CHO-K1 GR-EFC translocation, beta-gal luminescence, 2 h
Summary of the method: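 Translocation of GR-ED fusion to nuclear EA restores b-gal, read by luminescence after 1 h room-temperature detection. Engineered CHO-K1 biosensor cells, 1,000/well, exposed 2 h at 37 C to titrations up to 46 uM final.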

[7] = molecular target: Mitogen-activated protein kinase 10 (Mus musculus) (UniProt Q61831); assay: JNK3 AlphaScreen Assay (AID 530; active = well fitted curve in either direction with a large enough effect, not every such curve was filed as active;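 note: kinase came from lysate of stimulated human HepG2 cells; signal reports phosphorylation of biotinylated GST-cJun 1-79 at Ser73 with 10 µM ATP; % is set by controls: 0 for no effect and ±100 for the full control effect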)
Summary of the method: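 qHTS titrations with 15 min compound pre-incubation before adding ATP (10 uM final). Read-out: AlphaScreen of Ser73-phosphorylated biotin-GST-cJun using HepG2 lysate JNK3 activated by IL-1β and TNFα.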

[8] = molecular target: 3',5'-cyclic-AMP phosphodiesterase 4B (Homo sapiens) (UniProt Q07343); assay: qHTS Assay for Inhibitors of PDE-IV (AID 607; active = well fitted activation curve with a large enough effect in the main read-out, with a control signal flat, not every such curve was filed as active; note: % of control where 0% means no effect)
Summary of the method: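 The readout is membrane depolarisation from a cAMP-sensing CNG channel, detected with a potential dye at ex 535/em 590. Cells were HEK293-derived (endogenous PDE-IV) at 1000 cells/well, titrated up to 22.9 uM final.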

[9] = molecular target: Cytochrome P450 3A4 (Homo sapiens) (UniProt P08684); assay: qHTS Assay for Inhibitors and Substrates of Cytochrome P450 3A4 (AID 884); note: % is set by controls: 0 for no effect and ±100 for the full control effect; nearly all actives have a fitted effect of over 50% in size
Summary of the method: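 Luminescent readout of luciferin produced by CYP3A4 (20 nM) dealkylation of Luciferin-PPXE, 25 uM (its KM). NADPH-driven reaction ran 60 min at RT after 10 min compound preincubation; data scaled to 57 uM ketoconazole as 100% inhibition.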

[10] = molecular target: Cytochrome P450 3A4 (Homo sapiens) (UniProt P08684); assay: qHTS Assay for Activators of Cytochrome P450 3A4 (AID 885); note: potency is the fitted concentration of half-maximal effect; nearly all actives have a fitted effect of over 65% in size
Summary of the method: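 Activators are scored by enhanced luminescence from CYP3A4 conversion of luciferin-PPXE (25uM, equal to KM) to luciferin, after 60 min at RT with an NADPH-regenerating system.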

[11] = qHTS Assay for Lipid Storage Modulators (AID 1519; calls by dose curve); details: Drosophila S3 cells, BODIPY lipid droplet/cell ratio, laser cytometry, cells loaded with oleic acid
Summary of the method: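 Cells seeded at 5,000 per well were treated with compounds over a concentration series and loaded with oleic acid (400 uM, as added). Lipid droplet fluorescence (488 nm excitation, 500-530 nm channel) was read by laser-scanning cytometry and normalized to 20 uM Triacsin C.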

[12] = molecular target: ATP-dependent 6-phosphofructokinase (Trypanosoma brucei brucei) (UniProt O15648); assay: qHTS Assay to Find Inhibitors of T. brucei phosphofructokinase: hit validation (AID 492961)
Summary of the method: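 ADP-Glo luminescence read-out of ADP formed by 1.25 nM PFK from 0.1 mM ATP and 0.5 mM F6P (TEA pH 8.0, 45 min, RT). Compounds titrated; activity normalized to no-enzyme and full-enzyme controls.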

[13] = molecular target: Luciferin 4-monooxygenase (Photinus pyralis) (UniProt P08659); assay: Biochemical firefly luciferase enzyme assay for NPC (AID 624030);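 note: purified P. pyralis luciferase at 10 nM with luciferin and ATP substrate; 0% = DMSO and -100% = full luciferase inhibition by PTC124 control; nearly all actives have a fitted effect of over 70% in size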
Summary of the method: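 Direct inhibition of firefly luciferase enzyme (10 nM final, 50 mM Tris Acetate) assessed by luminescence within 5 minutes. Percent activity scaled between DMSO and PTC124 positive control, with concentration-effect curves classified by fit quality and response.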

[14] = S16 Schwann cell viability assay (CellTiter-Glo assay) (AID 624031);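 note: cellular ATP luminescence as a viability measure; plate controls were DMSO-treated cells for no effect and cell-free wells for full effect; nearly all actives have a fitted effect of over 70% in size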
Summary of the method: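 Native S16 Schwann cells (rat), serum-containing medium, overnight attachment then 24 h drug exposure at 37 °C/5% CO2. CellTiter-Glo ATP signal; normalized to cell-free and vehicle wells.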

[15] = S16 Schwann cell PMP22 intronic element firefly luciferase assay (AID 624032);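 note: plate controls were DMSO for no effect and PTC124 positive control mean for full effect; nearly all actives have a fitted effect of over 30% in size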
Summary of the method: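 Luciferase reporter of PMP22 intronic-element expression in stably transfected S16 rat Schwann cells, read by ONE-Glo luminescence after 24 h compound exposure at 37 C. Activity scaled between DMSO (0%) and positive-control PTC124; concentration-effect curves quality-classified.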

[16] = S16 Schwann cell PMP22 intronic element beta-lactamase assay (AID 624044; calls by dose curve;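 note: 0% = DMSO and -100% = potassium clavulanate positive control; nearly all actives have a fitted effect of over 15% in size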)
Summary of the method: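 Beta-lactamase reporter under a PMP22 intronic regulatory element in stable S16 rat Schwann cells; 24 h compound exposure. 460 nm blue signal normalized between DMSO (0%) and potassium clavulanate, with 535 nm FRET tracking viability; curves classed by r2 and response.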

[17] = qHTS profiling for inhibitors of Plasmodium falciparum proliferation (AID 504749);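 note: 0% = DMSO vehicle and full inhibition = artemisinin control; nearly all actives have a fitted effect of over 60% in size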; details: P. falciparum in erythrocytes, SYBR Green DNA, 72 h, at 12.8 µM (top of the series)
Summary of the method: (§1)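 SYBR Green fluorescence of parasite DNA, read after lysis and overnight dark incubation, measured growth over 72 h in erythrocyte culture at 0.3% parasitemia and 2.5% hematocrit. Data normalised to DMSO and 0.29 uM artemisinin, with plate-drift correction.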

[18] = tested on: 3D7; assay: as above; details: P. falciparum in erythrocytes, SYBR Green DNA, 72 h; series mostly up to 12.8 µM
Summary of the method: as §1

[19] = tested on: 7G8; assay: as above; details: P. falciparum in erythrocytes, SYBR Green DNA, 72 h; series mostly up to 12.8 µM
Summary of the method: as §1

[20] = tested on: AA1029; assay: as above; details: P. falciparum in erythrocytes, SYBR Green DNA, 72 h; series mostly up to 12.8 µM
Summary of the method: as §1

[21] = tested on: AS120; assay: as above; details: P. falciparum in erythrocytes, SYBR Green DNA, 72 h; series mostly up to 28.7 µM
Summary of the method: as §1

[22] = tested on: ATS189; assay: as above; details: P. falciparum in erythrocytes, SYBR Green DNA, 72 h; series mostly up to 12.8 µM
Summary of the method: as §1

[23] = tested on: ATS95; assay: as above; details: P. falciparum in erythrocytes, SYBR Green DNA, 72 h; series mostly up to 12.8 µM
Summary of the method: as §1

[24] = tested on: C2A; assay: as above; details: P. falciparum in erythrocytes, SYBR Green DNA, 72 h; series mostly up to 12.8 µM
Summary of the method: as §1

[25] = tested on: CP185; assay: as above; details: P. falciparum in erythrocytes, SYBR Green DNA, 72 h; series mostly up to 12.8 µM
Summary of the method: as §1

[26] = tested on: CP191; assay: as above; details: P. falciparum in erythrocytes, SYBR Green DNA, 72 h; series mostly up to 12.8 µM
Summary of the method: as §1

[27] = tested on: CP194; assay: as above; details: P. falciparum in erythrocytes, SYBR Green DNA, 72 h; series mostly up to 12.8 µM
Summary of the method: as §1

[28] = tested on: CP201; assay: as above; details: P. falciparum in erythrocytes, SYBR Green DNA, 72 h; series mostly up to 12.8 µM
Summary of the method: as §1

[29] = tested on: CP203; assay: as above; details: P. falciparum in erythrocytes, SYBR Green DNA, 72 h; series mostly up to 12.8 µM
Summary of the method: as §1

[30] = tested on: CP211; assay: as above; details: P. falciparum in erythrocytes, SYBR Green DNA, 72 h; series mostly up to 12.8 µM
Summary of the method: as §1

[31] = tested on: CP215; assay: as above; details: P. falciparum in erythrocytes, SYBR Green DNA, 72 h; series mostly up to 28.7 µM
Summary of the method: as §1

[32] = tested on: CP217; assay: as above; details: P. falciparum in erythrocytes, SYBR Green DNA, 72 h; series mostly up to 12.8 µM
Summary of the method: as §1

[33] = tested on: CP237; assay: as above; details: P. falciparum in erythrocytes, SYBR Green DNA, 72 h; series mostly up to 12.8 µM
Summary of the method: as §1

[34] = tested on: CP238; assay: as above; details: P. falciparum in erythrocytes, SYBR Green DNA, 72 h; series mostly up to 12.8 µM
Summary of the method: as §1

[35] = tested on: CP247; assay: as above; details: P. falciparum in erythrocytes, SYBR Green DNA, 72 h; series mostly up to 12.8 µM
Summary of the method: as §1

[36] = tested on: CP250; assay: as above; details: P. falciparum in erythrocytes, SYBR Green DNA, 72 h; series mostly up to 12.8 µM
Summary of the method: as §1

Chain of Glucocorticoid receptor (Homo sapiens) (P04150 whole entry, looked up, the tested form may be a part): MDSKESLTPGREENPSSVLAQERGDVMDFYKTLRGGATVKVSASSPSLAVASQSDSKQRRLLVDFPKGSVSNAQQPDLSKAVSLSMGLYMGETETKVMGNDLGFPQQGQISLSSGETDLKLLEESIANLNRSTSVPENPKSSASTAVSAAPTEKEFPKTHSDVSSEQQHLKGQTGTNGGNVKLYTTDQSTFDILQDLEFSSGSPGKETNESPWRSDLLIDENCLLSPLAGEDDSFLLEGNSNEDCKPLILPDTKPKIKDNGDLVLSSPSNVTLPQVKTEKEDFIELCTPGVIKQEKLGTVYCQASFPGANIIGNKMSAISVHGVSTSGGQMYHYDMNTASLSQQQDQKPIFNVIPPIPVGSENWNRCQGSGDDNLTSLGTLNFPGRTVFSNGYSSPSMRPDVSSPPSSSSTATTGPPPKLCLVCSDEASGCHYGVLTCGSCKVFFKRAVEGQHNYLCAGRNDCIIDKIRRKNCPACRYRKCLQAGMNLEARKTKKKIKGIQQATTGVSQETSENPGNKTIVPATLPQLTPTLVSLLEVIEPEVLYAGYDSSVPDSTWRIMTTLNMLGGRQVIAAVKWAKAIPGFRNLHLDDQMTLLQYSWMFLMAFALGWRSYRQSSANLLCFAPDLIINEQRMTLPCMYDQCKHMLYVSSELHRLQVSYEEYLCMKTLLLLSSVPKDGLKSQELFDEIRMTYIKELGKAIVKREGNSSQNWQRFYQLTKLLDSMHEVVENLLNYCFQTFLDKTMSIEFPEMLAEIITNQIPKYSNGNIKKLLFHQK
Chain of Cytochrome P450 3A4 (Homo sapiens) (P08684 whole entry, looked up): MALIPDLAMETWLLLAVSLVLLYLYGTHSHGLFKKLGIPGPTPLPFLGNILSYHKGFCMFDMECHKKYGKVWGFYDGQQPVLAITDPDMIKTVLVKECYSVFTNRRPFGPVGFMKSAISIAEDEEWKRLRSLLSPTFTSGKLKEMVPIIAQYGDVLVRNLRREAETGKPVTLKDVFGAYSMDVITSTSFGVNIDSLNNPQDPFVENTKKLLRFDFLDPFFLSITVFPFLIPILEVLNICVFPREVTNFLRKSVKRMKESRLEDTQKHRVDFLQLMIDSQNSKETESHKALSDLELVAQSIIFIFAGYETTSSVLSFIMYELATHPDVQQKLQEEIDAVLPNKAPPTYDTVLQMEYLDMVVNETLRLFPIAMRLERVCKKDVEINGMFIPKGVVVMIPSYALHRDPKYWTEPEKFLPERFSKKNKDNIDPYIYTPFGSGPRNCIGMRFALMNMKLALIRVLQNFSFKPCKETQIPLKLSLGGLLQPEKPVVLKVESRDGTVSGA
Chain of Luciferin 4-monooxygenase (Photinus pyralis) (P08659 whole entry, looked up): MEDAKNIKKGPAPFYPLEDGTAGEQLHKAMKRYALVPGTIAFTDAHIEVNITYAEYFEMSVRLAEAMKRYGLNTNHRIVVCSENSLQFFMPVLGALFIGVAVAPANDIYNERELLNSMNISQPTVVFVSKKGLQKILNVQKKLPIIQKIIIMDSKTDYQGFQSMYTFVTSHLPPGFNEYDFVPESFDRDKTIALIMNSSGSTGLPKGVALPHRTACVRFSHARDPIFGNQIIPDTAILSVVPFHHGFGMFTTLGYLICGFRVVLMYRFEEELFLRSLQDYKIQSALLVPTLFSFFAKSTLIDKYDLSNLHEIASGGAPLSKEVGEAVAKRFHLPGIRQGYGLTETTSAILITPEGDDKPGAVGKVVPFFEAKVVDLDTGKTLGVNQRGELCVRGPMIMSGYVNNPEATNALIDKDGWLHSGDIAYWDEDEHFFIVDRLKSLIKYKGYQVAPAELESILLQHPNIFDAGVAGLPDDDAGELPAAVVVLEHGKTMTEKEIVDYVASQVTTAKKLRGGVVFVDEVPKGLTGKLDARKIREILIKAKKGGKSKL
Chain of Cytochrome P450 1A2 (Homo sapiens) (P05177 whole entry, looked up): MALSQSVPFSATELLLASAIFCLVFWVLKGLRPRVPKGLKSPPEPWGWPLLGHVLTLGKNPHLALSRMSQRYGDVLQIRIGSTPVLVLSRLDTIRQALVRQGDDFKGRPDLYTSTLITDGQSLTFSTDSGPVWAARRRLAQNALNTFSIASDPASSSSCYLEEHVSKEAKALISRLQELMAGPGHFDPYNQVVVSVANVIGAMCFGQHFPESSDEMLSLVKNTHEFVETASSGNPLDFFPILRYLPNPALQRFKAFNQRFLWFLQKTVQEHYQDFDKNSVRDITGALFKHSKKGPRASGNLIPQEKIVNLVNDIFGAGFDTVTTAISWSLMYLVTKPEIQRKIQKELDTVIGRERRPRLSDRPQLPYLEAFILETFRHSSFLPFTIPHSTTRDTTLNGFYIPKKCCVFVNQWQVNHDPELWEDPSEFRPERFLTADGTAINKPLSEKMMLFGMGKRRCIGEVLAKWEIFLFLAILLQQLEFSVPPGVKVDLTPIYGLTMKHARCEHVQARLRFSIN
Chain of ATP-dependent 6-phosphofructokinase (Trypanosoma brucei brucei) (O15648 whole entry, looked up): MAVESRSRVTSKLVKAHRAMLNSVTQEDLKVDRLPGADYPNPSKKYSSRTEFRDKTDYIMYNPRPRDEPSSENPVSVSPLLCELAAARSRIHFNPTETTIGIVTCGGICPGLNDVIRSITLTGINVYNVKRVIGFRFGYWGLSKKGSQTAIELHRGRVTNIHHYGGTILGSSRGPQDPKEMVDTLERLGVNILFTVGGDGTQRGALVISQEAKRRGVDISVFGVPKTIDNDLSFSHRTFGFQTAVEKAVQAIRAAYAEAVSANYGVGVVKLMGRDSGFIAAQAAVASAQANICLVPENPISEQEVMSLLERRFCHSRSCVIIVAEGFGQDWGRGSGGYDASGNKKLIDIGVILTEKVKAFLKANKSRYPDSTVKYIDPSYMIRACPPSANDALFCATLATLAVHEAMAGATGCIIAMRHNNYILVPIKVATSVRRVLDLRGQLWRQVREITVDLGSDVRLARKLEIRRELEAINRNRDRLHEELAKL
Chain of 3',5'-cyclic-AMP phosphodiesterase 4B (Homo sapiens) (Q07343 whole entry, looked up): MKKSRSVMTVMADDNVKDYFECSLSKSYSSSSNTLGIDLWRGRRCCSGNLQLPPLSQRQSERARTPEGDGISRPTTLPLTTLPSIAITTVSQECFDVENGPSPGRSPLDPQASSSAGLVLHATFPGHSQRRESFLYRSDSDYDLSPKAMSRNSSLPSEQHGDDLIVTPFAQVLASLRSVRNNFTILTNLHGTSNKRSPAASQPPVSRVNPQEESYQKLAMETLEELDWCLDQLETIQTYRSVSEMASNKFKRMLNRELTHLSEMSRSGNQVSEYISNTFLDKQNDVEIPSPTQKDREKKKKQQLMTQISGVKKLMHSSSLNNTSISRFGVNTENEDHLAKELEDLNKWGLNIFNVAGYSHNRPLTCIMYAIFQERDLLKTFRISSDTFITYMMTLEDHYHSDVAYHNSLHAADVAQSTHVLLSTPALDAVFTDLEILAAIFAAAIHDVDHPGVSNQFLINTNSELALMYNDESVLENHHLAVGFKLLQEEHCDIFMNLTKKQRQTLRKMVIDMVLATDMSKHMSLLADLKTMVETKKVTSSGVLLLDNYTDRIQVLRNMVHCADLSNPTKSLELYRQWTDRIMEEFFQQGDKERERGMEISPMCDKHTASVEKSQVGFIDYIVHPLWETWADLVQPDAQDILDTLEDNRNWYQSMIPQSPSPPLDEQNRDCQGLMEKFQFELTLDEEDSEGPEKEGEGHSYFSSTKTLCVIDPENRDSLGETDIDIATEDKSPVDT

C/C=C\C(=O)N(CC)c1ccccc1C
inactive: activity change, negative = inhibition [1] -1.59% [at 17.2 µM] | Potency [2] | activity change, negative = inhibition [3] -0.257% [at 17.2 µM] | activity, negative = inhibition [4] 4.14% [at 17.2 µM] | Potency [5] > 20.6 µM | Potency [6] > 20.6 µM | Potency [7] | Potency [8] | Potency [9] | activity change, negative = inhibition ([11]; at 25.7 µM (top of the series)) -4.01% | outcome [12] | outcome [13] | Potency [14] | Potency [15] | outcome [16] | activity, negative = inhibition ([17]; parasite line A) 6.96% | activity, negative = inhibition ([17]; parasite line B) 1.34% | Potency [18] | Potency [19] | Potency [20] | Potency [21] | Potency [22] | Potency [23] | Potency [24] | Potency [25] | Potency [26] | Potency [27] | Potency [28] | Potency [29] | Potency [30] | Potency [31] | Potency [32] | Potency [33] | Potency [34] | Potency [35] | Potency [36]
-17.7%: max response ([11]; measured here: lipid channel max response)
-15.1%: max response ([11]; measured here: cell count channel max response)
active: Potency [10] 7.94 µM

Source: PubChem BioAssay (NCATS)
